This is an account of results in PubChem BioAssay AID1851 (National Center for Advancing Translational Sciences (NCATS), 2009).

The campaign covered roughly 16,000 compounds. About 4,000 (25%) were called active. Roughly 26% stayed inconclusive and do not appear here. Only a sample is shown. A number with no mark means an inactive call. The call rests on the fitted dose curve; in most records, active means well fitted curve in the direction sought with a large enough effect; inconclusive means small, poorly fitted or top-dose-only effect, or effect the other way; inactive means no such curve, though single readings can be large or run the other way.
On the % scale 0 is the no-effect control and ±100 the full control effect.

The target in this assay is Cytochrome P450 2C9 (Homo sapiens) (UniProt P11712). In words: Cytochrome panel assay with activity outcomes. As to conditions: recombinant CYP, pro-luciferin dealkylation, luminescence, p450-cyp2c9; series mostly up to 57.1 µM.
Sequence of Cytochrome P450 2C9 (Homo sapiens) (P11712 whole entry, looked up): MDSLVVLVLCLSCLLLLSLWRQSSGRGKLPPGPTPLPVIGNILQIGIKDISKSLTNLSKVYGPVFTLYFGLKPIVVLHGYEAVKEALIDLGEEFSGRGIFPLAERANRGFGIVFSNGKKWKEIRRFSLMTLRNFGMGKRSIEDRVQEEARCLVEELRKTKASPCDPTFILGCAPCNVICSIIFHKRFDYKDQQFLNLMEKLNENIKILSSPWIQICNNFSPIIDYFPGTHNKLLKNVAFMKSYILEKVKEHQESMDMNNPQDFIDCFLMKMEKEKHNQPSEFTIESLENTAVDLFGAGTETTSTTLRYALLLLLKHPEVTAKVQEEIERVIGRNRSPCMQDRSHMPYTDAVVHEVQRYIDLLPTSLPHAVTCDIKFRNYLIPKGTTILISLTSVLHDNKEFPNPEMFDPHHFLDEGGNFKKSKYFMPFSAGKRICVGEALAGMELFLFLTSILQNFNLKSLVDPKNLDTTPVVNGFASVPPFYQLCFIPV
For the molecule `Nc1ccccc1CCCC(=O)O`, the activity, negative = inhibition is 1.29% [at 11.4 µM].

Usually AC50 stands for the concentration at which the activity in the assay is half-maximal. `CCCOc1ccc(C(=O)NNC(=S)NC(=O)CC)cc1`: the AC50 result was “inactive”.

As to `CN(C)CCO[C@](C)(c1ccccc1)c1ccccn1`, the AC50 entry is “inactive”.

`CCN1C(=O)[C@H]2[C@H]3[C@H](O)[C@H](O)C/C(=N/NC(=O)OCc4ccccc4)[C@@H]3CC[C@@H]2C1=O`: the activity, negative = inhibition is -4.03% [at 11.4 µM].

In the case of `C[C@H](NCCC(c1ccccc1)c1ccccc1)c1ccccc1`, the AC50 entry is “inactive”.

On to `O=C(NCc1ccccc1)c1cccc(COc2cccc(Cl)c2)c1`, for which the AC50 was 17.8 µM (active).

As for `CC(C)(C)NC[C@H](O)COc1cccc2c1CCC(=O)N2`, the AC50 entry was “inactive”.

As for `CC(=O)NCCNc1ncnc2ccc(-c3ccccc3C#N)cc12`, the activity, negative = inhibition is -2.36% [at 2.29 µM].

Take `Cc1ccc(CONC(=O)/N=C/N(C)C)cc1`: the AC50 entry was “inactive”.

On to `O=C(c1cnccn1)N1CCC2(CC1)CCN(c1ccccn1)CC2`, for which the AC50 entry was “inactive”.

For the molecule `CC(Sc1ccc2c(c1)OCCO2)C(=O)Nc1ncc(Cl)cc1Cl` (stereo not given), the AC50 is 3.98 µM (active).

As to `CCNC(=S)NNC(=O)c1cc(C)on1`, the AC50 entry was “inactive”.

As for `O=C(CCS(=O)(=O)c1cccc2nsnc12)NC1CCCCC1`, the AC50 entry was “inactive”.

Consider `CC(=O)O[C@@H](C)C[N+](C)(C)C`, for which the AC50 result was “inactive”.

`C=CCCCCCCCCC(=O)Nc1c[nH]c(=O)[nH]c1=O`: the AC50 result was “inactive”.

Regarding `O=C(C1=C(O)C(=O)N(Cc2ccco2)C1c1ccccc1)c1cccs1` (stereo not given), the AC50 is 8.91 µM (active).

For the molecule `Cn1c(=O)c(C(=O)CN2CCOCC2)c(N)n(Cc2ccccc2)c1=O`, the AC50 result was “inactive”.

Turning to `O=C(c1ccco1)N(CCC(c1ccccc1)c1ccco1)Cc1ccco1` (stereo not given), the AC50 is 2.24 µM (active).

`COc1ccc2[nH]cc(CCNc3nc(-c4ccc(N(C)C)cc4)nc4ccccc34)c2c1`: the AC50 was 0.398 µM (active).

Regarding `CCOC(=O)Oc1c(OC)cc(C(=O)O[C@H]2C[C@H]3CN4CCc5c([nH]c6cc(OC)ccc56)[C@@H]4C[C@H]3[C@@H](C(=O)OC)[C@@H]2OC)cc1OC`, the activity, negative = inhibition was -2.83% [at 25.6 µM].

For `Cc1ccc(Sc2nc(C)cc(C)c2S(C)(=O)=O)cc1`, the AC50 was 3.55 µM (active).

As to `CN(C)c1ccc(NC(=O)CSc2nc(N)c(C(=O)Nc3ccc(N(C)C)cc3)s2)cc1`, the AC50 was 2.82 µM (active).

Regarding `Cc1c(C2CCN(CCc3ccccc3)CC2)noc1-c1ccc(Cl)cc1`, the AC50 result is “inactive”.

Take `O=C(O)c1cc(-c2ccc(-c3ccccc3)cc2)nc2cc3ccccc3cc12`: the activity, negative = inhibition was -27% [at 11.4 µM].

Consider `OCC1CCCN(Cc2ccc(-c3ccccc3)cc2)C1` (stereo not given), for which the AC50 entry was “inactive”.

Regarding `COc1ccc(C(Cl)=C(c2ccc(OC)cc2)c2ccc(OC)cc2)cc1`, the activity, negative = inhibition was 12.9% [at 25.6 µM].

With `Cc1cnc(CNc2ccnc(-c3ccoc3)n2)cn1`, the activity, negative = inhibition was 12.6% [at 2.29 µM].

As for `COCC(=O)N1CCC2(CC1)CN(c1ccccn1)C2`, the AC50 entry is “inactive”.

On to `CCn1nc(C(=O)Nc2ccccc2C)c(Cl)c1Cl`, for which the AC50 entry is “inactive”.

For the molecule `O=S(=O)(N/N=C\c1cccn1-c1ccccc1)c1ccc2ccccc2c1`, the AC50 entry was “inactive”.

Take `Cc1cc(Cl)ccc1NC(=O)CN1CCC(C(O)(c2ccccc2)c2ccccc2)CC1`: the AC50 is 7.08 µM (active).

With `O=C(N/N=C\c1cn(-c2ccccc2)nc1-c1ccccc1)c1ccc(Br)o1`, the AC50 is 1.58 µM (active).

`c1ccc(C2=NN[C@@H]3c4ccccc4-c4ccccc4N3C2)cc1`: the activity, negative = inhibition was 6.37% [at 11.4 µM].

As for `O=C(CCc1nc2ccccc2c(=O)[nH]1)OCC(=O)N1CCN(S(=O)(=O)c2ccccc2)CC1`, the AC50 result was “inactive”.

For the molecule `COc1cccc2[nH]c3c(N4CC(C)CC(C)C4)ncnc3c12` (stereo not given), the AC50 was 10 µM (active).

Regarding `COCCn1c(=O)c(-c2ccc(Cl)cc2)nc2cnc(Nc3ccccc3)nc21`, the AC50 result was “inactive”.

As to `N#Cc1cccc(NC(=O)N2CC[C@@]3(CCCNC3)C2)c1`, the AC50 result is “inactive”.

Take `CN1CCN(c2ncncc2-c2ccccc2Cl)CC1`: the activity, negative = inhibition was -9.71% [at 2.29 µM].

Consider `Cc1ccc(C(=O)ON=C2CCN(S(=O)(=O)c3ccccc3)CC2)cc1`, for which the AC50 entry is “inactive”.

In the case of `Cc1nc2cnc(Oc3cccc(Cl)c3)nc2n(C2CC2)c1=O`, the AC50 is 12.6 µM (active).

`CC(C)(C)c1cc(C(=O)O)c(CN2CCCCC2)o1`: the AC50 result was “inactive”.

Turning to `CC[C@]1(O)C[C@@H]2CN(CCc3c([nH]c4ccccc34)[C@](C(=O)OC)(c3cc4c(cc3OC)N(C)[C@H]3[C@](O)(C(=O)OC)[C@@H](C(=O)OC)[C@@]5(CC)C=CCN6CC[C@@]43[C@@H]65)C2)C1`, the AC50 result is “inactive”.

Take `COCC(=O)Nc1c(I)c(C(=O)NC[C@@H](O)CO)c(I)c(C(=O)N(C)C[C@@H](O)CO)c1I`: the activity, negative = inhibition was -13.9% [at 25.6 µM].

With `COC(=O)/C=C\CCc1coc(/C=C\CNC(=O)OC)n1`, the activity, negative = inhibition was -17.2% [at 11.4 µM].

Consider `Cc1ccc(-n2ccnc2SCC(=O)N(CC(C)C)C2CCS(=O)(=O)C2)c(C)c1` (stereo not given), for which the AC50 is 14.1 µM (active).

Turning to `COCCn1c(=O)c(-c2cn(C)c3ccccc23)nc2cnc(Oc3ccccc3)nc21`, the AC50 result was “inactive”.

With `CC1(C)CC(=O)C2=C(C1)Oc1nc3ccccc3cc1C2C(C#N)C#N` (stereo not given), the AC50 is 3.55 µM (active).

For the molecule `C#CCCCO/N=C1/C[C@@H](O)[C@@H](O)[C@@H]2[C@@H]3C(=O)N(C4CCCCC4)C(=O)[C@H]3CC[C@@H]12`, the activity, negative = inhibition is -15% [at 11.4 µM].

Turning to `Cc1ccccc1-c1cncnc1NC1CCNCC1`, the activity, negative = inhibition was 1.54% [at 2.29 µM].

Consider `COc1ccc(-n2c(=O)c(C)nc3cnc(Oc4ccccc4)nc32)cc1`, for which the AC50 result is “inactive”.

As for `Cc1cc(C(=O)CSc2nnc(-c3ccccc3)o2)c(C)n1CC1COc2ccccc2O1` (stereo not given), the AC50 is 3.55 µM (active).

As to `O=c1ccc(NS(=O)(=O)c2ccc(Cl)cc2)cn1Cc1ccc(Cl)c(Cl)c1`, the AC50 is 1.78 µM (active).

As to `CCc1nnc(NS(=O)(=O)c2ccc(N=Cc3c(C)[nH]n(-c4ccc(C)cc4)c3=O)cc2)s1`, the concentration at half-maximal activity (AC50) was 8.91 µM (active).

With `O=C(NCc1cccnc1)c1sc2cc(Cl)ccc2c1Cl`, the AC50 was 10 µM (active).

Turning to `CNc1ncnc2ccc(-c3ccccc3OC)cc12`, the activity, negative = inhibition is 2.7% [at 2.29 µM].
